A selection: hits, their analogues and other compounds. The true share with any hit is near 10%.
VP16 counter – VP16 counterscreen qHTS for inhibitors of ROR gamma transcriptional activity; hit rate 3.5% among 310,000; Potency, µM (top dose mostly 53.6 µM), for inactives: top-dose activity, negative = inhibition, hits mostly inhibitors; Drosophila S2 Gal4-VP16 UAS-luciferase, luminescence, 20 h; AID 2546, 2010;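 note: Gal4-VP16 expression switched on by copper sulfate through the metallothionein promoter; % is set by controls: 0 for no effect and ±100 for the full control effect; nearly all actives have a fitted effect of over 50% in size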
KB-3-1 cytotox – qHTS assay for MDR1-selective chemotherapeutics: Primary screen using the parental adenocarcinoma cell KB-3-1; KB-3-1 viability, CellTiter-Glo ATP luminescence, 72 h; Potency, µM (top dose mostly 46.1 µM), hits mostly cytotoxic; hit rate 1.4% among 400,000; note: % is set by controls: 0 for no effect and ±100 for the full control effect; nearly all actives have a fitted effect of over 60% in size
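Cells are dispensed, compounds pinned in, plates held at 37 °C for 72 h, then CellTiter-Glo is added and luminescence read after 10 minutes. Cell line: parental KB-3-1 in phenol-red-free DMEM, 10% FBS.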
KB-V1 cytotox – qHTS assay for MDR1-selective chemotherapeutics: Primary screen using the drug-selected MDR subline cells KB-V1; KB-V1 MDR cells viability, CellTiter-Glo, 72 h; Potency, µM (highest dose often 46.1 µM), hits mostly cytotoxic; hit rate 3.4% among 400,000; AID 1347076, 2019; note: % is set by controls: 0 for no effect and ±100 for the full control effect; nearly all actives have a fitted effect of over 60% in size
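qHTS viability screen in drug-selected KB-V1 MDR cells: 72 h compound treatment at 37 degrees C, ATP luminescence end point.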
MCF10A rerep – A quantitative high throughput screen for small molecules that induce DNA re-replication in MCF 10a normal breast cells; MCF 10A DNA re-replication, Hoechst nuclear intensity, 48 h; Potency, µM (titrated, usually from 46.1 µM), without a hit: at the top dose activity, positive = re-replication, hits mostly activators; hit rate 2.9% among 350,000; AID 624296, 2012; note: % of control where 0% means no effect; nearly all actives have a fitted effect of over 50% in size
SW480 rereplic – A quantitative high throughput screen for small molecules that induce DNA re-replication in SW480 colon adenocarcinoma cells; AID 624297, 2012; Potency, µM (titrated, usually from 46.1 µM), inactives show at the top dose re-replication activation, usual class: activators; SW480 DNA re-replication, Hoechst DNA content imaging, 48 h; hit rate 1.8% among 340,000; note: % of control where 0% means no effect; nearly all actives have a fitted effect of over 55% in size
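SW480 cells exposed to compounds for 48 hr at 37 C, 5% CO2, then Hoechst-stained 40 min. Nuclear DNA content imaged by fluorescence scanning (405 nm excitation, 500-530 nm emission); re-replication scored as increased high-intensity nuclei.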
RORg inh – qHTS for inhibitors of ROR gamma transcriptional activity; hit rate 5.4% among 310,000; Drosophila S2 Gal4-RORgamma UAS-luciferase reporter, 20 h; Potency, µM (top dose mostly 53.6 µM), for the others: at the highest dose activity change, negative = inhibition, most hits filed as inhibitors; note: % is set by controls: 0 for no effect and ±100 for the full control effect; nearly all actives have a fitted effect of over 60% in size
Target sequence (P51450 whole entry, looked up, the tested form may be a part): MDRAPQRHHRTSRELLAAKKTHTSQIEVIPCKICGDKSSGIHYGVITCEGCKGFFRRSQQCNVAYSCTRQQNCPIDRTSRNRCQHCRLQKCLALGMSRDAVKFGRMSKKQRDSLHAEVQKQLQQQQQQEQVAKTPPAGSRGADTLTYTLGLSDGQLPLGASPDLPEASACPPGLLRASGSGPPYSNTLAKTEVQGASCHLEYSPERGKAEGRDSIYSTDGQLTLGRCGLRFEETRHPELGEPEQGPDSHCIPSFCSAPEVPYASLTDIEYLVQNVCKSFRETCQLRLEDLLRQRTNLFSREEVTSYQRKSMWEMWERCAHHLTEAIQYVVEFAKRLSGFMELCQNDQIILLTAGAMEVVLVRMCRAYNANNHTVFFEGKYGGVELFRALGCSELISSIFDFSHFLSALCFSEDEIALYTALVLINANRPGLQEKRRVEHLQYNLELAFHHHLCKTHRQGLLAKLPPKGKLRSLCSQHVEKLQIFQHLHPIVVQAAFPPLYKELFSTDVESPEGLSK
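Drosophila Schneider cells stably carrying a metallothionein-driven Gal4 DBD–ROR gamma fusion and a UAS-Photinus luciferase reporter were exposed to compound for 1 hr, then induced with copper sulfate (700 uM final) for 20 hr at ambient temperature before luminescence reading.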
The depositor's hits bear a star; [ ] = remark or other dose. Calls come from the whole dose curve; as a rule, active = well fitted curve in the direction sought with a large enough effect; inconclusive = small, poorly fitted or top-dose-only effect, or another doubt; inactive = no such curve, though single readings can be large; an effect the other way counts as inactive or inconclusive. Potency is the fitted concentration of half-maximal effect.

For CCCc1ccc(Oc2cn[nH]c2-c2ccc(O)cc2O)cc1 the results were VP16 counter -27%, KB-3-1 cytotox inactive, KB-V1 cytotox inactive, MCF10A rerep inconclusive, SW480 rereplic inconclusive and RORg inh 16µM*.
For COc1cc2[nH]c(=S)n(CC3CCCO3)c(=O)c2cc1OC (stereo unspecified) the results were VP16 counter inconclusive, KB-3-1 cytotox inactive, KB-V1 cytotox inactive, MCF10A rerep -11%, SW480 rereplic -8% and RORg inh inconclusive.
`CCc1ccc(Nc2nnc(SCC(=O)Nc3ccc(C(=O)O)cc3)s2)cc1` gave VP16 counter 7.1µM*, KB-3-1 cytotox inactive, KB-V1 cytotox inactive, MCF10A rerep -4%, SW480 rereplic -6% and RORg inh 5µM*.
Screening CCOC(=O)c1cnc(-n2nc(C)cc2C)nc1Nc1ccc(OC)cc1 returned VP16 counter 2.5µM*, KB-3-1 cytotox inactive, KB-V1 cytotox inactive, MCF10A rerep 9%, SW480 rereplic inconclusive and RORg inh 1.6µM*.
`C=CCn1c(SCc2ccccc2C#N)nnc1-c1cc(Br)ccc1O` gave VP16 counter 25µM*, KB-3-1 cytotox inconclusive, KB-V1 cytotox 3.7µM*, MCF10A rerep inconclusive, SW480 rereplic 11% and RORg inh 18µM*.
For O=C(COc1ccc2c(-c3ccccc3)cc(=O)oc2c1)Nc1ccc(CCO)cc1 the results were VP16 counter inconclusive, KB-3-1 cytotox inactive, KB-V1 cytotox inactive, MCF10A rerep 2%, SW480 rereplic -20% and RORg inh 13%.
`O=C(Cc1cccs1)NNC(=S)NC(=O)c1ccc(F)c(F)c1` gave VP16 counter 5.6µM*, KB-3-1 cytotox inconclusive, KB-V1 cytotox inconclusive, MCF10A rerep 1%, SW480 rereplic 0% and RORg inh 6.3µM*.
Screening O=C(NCc1cccc(F)c1)C1CCN(c2nc3ccccc3nc2C(F)(F)F)CC1 returned KB-3-1 cytotox inactive and KB-V1 cytotox inactive.
For C=CCNC(=S)Nc1sc2c(c1C(=O)OCC)CC(C)(CC)OC2 (stereo unspecified) the results were VP16 counter inconclusive, KB-3-1 cytotox inactive, KB-V1 cytotox inconclusive, MCF10A rerep 1%, SW480 rereplic 20% and RORg inh 2.8µM*.
For CCOC(=O)N1C(COCc2ccccc2)C=CCS1(=O)=O (stereo unspecified) the results were VP16 counter -1% and RORg inh 16%.
CCOc1cc2[nH]c(=S)n(CC3CCCN3CC)c(=O)c2cc1OCC (stereo unspecified) was read as VP16 counter 3%, KB-3-1 cytotox inactive, KB-V1 cytotox inconclusive, MCF10A rerep 20%, SW480 rereplic -5% and RORg inh 10µM*.
Screening CCN(CC)CCNc1ncnc2c1[nH]c1ccc(OC)cc12 returned VP16 counter -1% and RORg inh 23%.
`Cc1ccc(S(=O)(=O)N2CCN(C(=O)C3CCCCC3)CC2)cc1` gave VP16 counter 4%, KB-3-1 cytotox inactive, KB-V1 cytotox inactive, MCF10A rerep 2.9µM*, SW480 rereplic inconclusive and RORg inh -4%.
For COc1ccc(-c2cc(NC=O)c3ncc(-c4ccc(OC)c(OC)c4)n3c2)c(OC)c1 the results were KB-3-1 cytotox 0.65µM* and KB-V1 cytotox 1.2µM*.

Source: PubChem BioAssay (National Center for Advancing Translational Sciences (NCATS))
